Drawing on PubChem BioAssay (Tox21), this text covers Potency, outcome and PLD induction for 8 molecules.

Molecules are shown by their SMILES. Values joined by “and” are separate entries in the source; they are usually repeats but may differ in a detail not shown here. Equal entries are not always repeated. A number with no mark means an inactive call. Inconclusive results are not listed. Active and inactive are the calls of the source. Unless noted, calls follow the shape of the dose curve; as a rule, active = well fitted curve in the direction sought with a large enough effect in the repeat runs; inconclusive = weak or mixed curves; inactive = no such curve, though single readings can be large; an effect the other way counts as inactive or inconclusive.

Test [1] in a line: qHTS assay to identify small molecule antagonists of the estrogen receptor alpha (ER-alpha) signaling pathway using the BG1 cell line in the presence of 0.1 nM 17-beta-estradiol - cell viability counter screen (AID 1259241). Also: nearly all actives have a fitted effect of over 40% in size. Also: potency is read from the fitted curve at half-maximal effect. A digest of the protocol: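 VM7Luc4E2 cells (endogenous full-length ER-alpha, 4xERE-luciferase), cultured 5 days in charcoal-stripped serum, exposed to compounds with 0.1 nM 17beta-estradiol (final) for 22 hr at 37C. Viability read in same wells as live-cell protease fluorescence after 30 min.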

Test [2] is described as follows: qHTS assay to identify small molecule antagonists of the androgen receptor (AR) signaling pathway using the MDA cell line in the presence of 0.5 nM R1881 - cell viability counter screen (AID 1259242). Also: nearly all actives have a fitted effect of over 45% in size. Also: potency is read from the fitted curve at half-maximal effect. The procedure, abridged:
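Concentration-response screen of compounds for toxicity in MDA-kb2 reporter cells: 16 hr at 37C with 0.5 nM R1881, endpoint live-cell protease fluorescence measured in the reporter wells.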
A general note: qHTS replaces the single test concentration by a dilution series.

The target of test [3] is Estrogen receptor (Homo sapiens) (UniProt P03372). Description: qHTS assay to identify small molecule antagonists of the estrogen receptor alpha (ER-alpha) signaling pathway using the BG1 cell line in the presence of 0.1 nM 17-beta-estradiol (AID 1259244). Also: nearly all actives have a fitted effect of over 50% in size. The procedure, abridged: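 Compounds were tested against 0.1 nM (final) 17beta-estradiol in VM7Luc4E2 cells, which express full-length ER-alpha and an ERE-luciferase reporter; luminescence was recorded following 22 h exposure.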
Chain of Estrogen receptor (Homo sapiens) (P03372 whole entry, looked up): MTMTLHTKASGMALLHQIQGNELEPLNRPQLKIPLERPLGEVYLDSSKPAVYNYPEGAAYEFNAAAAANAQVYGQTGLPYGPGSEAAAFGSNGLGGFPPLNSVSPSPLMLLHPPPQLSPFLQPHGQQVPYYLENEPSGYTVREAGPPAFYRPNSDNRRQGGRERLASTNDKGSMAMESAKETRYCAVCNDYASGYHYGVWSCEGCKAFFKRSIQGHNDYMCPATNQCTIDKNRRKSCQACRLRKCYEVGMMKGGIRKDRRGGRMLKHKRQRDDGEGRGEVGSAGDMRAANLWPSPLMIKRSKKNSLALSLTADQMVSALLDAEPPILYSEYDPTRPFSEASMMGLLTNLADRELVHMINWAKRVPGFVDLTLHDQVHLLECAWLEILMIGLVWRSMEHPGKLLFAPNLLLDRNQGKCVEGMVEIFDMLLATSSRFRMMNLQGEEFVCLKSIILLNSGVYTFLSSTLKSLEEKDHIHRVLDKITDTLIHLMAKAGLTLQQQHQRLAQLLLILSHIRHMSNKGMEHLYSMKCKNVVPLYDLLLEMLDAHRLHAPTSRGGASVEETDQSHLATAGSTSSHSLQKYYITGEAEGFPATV

The nature of test [4]: qHTS assay to identify small molecule HDAC inhibitors (AID 1259364). Also: potency is read from the fitted curve at half-maximal effect.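 Also: wild-type HCT-116 cells with endogenous class I/II HDAC activity; nearly all actives have a fitted effect of over 45% in size.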 A digest of the protocol: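 Screening used wild-type human colon HCT-116 cells incubated overnight, dosed with compounds for 2 hours, and assayed with a homogeneous luminogenic HDAC I/II reagent for 30 minutes at room temperature.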
Test [5] can be described thus: qHTS assay to identify small molecule HDAC inhibitors - cell viability counter screen (AID 1259365). Also: nearly all actives have a fitted effect of over 50% in size. Also: potency is read from the fitted curve at half-maximal effect. A digest of the protocol: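 Wild-type HCT-116 cells, 1,500/well, cultured overnight, then compound-treated 2 h at 37 C. Viability measured as ATP luminescence with CellTiter-Glo after 30 min at room temperature.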
Test [6] is described as follows: qHTS assay to identify small molecule agonists of the sonic hedgehog signaling (Shh) pathway - cell viability counter screen (AID 1259366). Also: nearly all actives have a fitted effect of over 50% in size. Also: potency is read from the fitted curve at half-maximal effect. The procedure, abridged:
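NIH/3T3-derived Gli1-Luc reporter cells, 2,000 per well, received compound after 4 h and were treated about 23 h at 37C. Viability measured in the same wells by CellTiter-Fluor fluorescence after 1 h.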

The nature of test [7]: qHTS assay to identify small molecule antagonists of the sonic hedgehog signaling (Shh) pathway - cell viability counter screen (AID 1259367). Also: nearly all actives have a fitted effect of over 55% in size. Also: potency is read from the fitted curve at half-maximal effect. A digest of the protocol:
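Conditioned medium drove Shh signaling in 3T3 Gli1-Luc cells exposed to compounds at 37C and 5% CO2. Viability was determined from CellTiter-Fluor fluorescence, with reagent incubated 1 hr after 23 hr of treatment.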

The nature of test [8]: qHTS assay to identify small molecule agonists of the sonic hedgehog signaling (Shh) pathway (AID 1259368; calls by dose curve;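 also: NIH/3T3-derived 3T3Gli1-Luc cells carrying a stable Gli1-driven firefly luciferase reporter; series mostly up to about 92 µM; nearly all actives have a fitted effect of over 15% in size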). A digest of the protocol: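 Hedgehog pathway agonism scored by increased firefly luciferase luminescence in 3T3Gli1-Luc cells treated 24 hr at 37 C; detection used a 30 min room-temperature reagent incubation.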
A short description of test [9]: qHTS assay to identify small molecule antagonists of the sonic hedgehog signaling (Shh) pathway (AID 1259369; calls by dose curve; also: nearly all actives have a fitted effect of over 45% in size; also: potency is read from the fitted curve at half-maximal effect). The procedure, abridged: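 NIH/3T3 stable Gli1-Luc clone, 2,000 cells/well, 4hr settle; cpd + conditioned medium 24hr; Luc reagent 30min RT; luminescence.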
The target in test [10] is Estrogen receptor beta (Homo sapiens) (UniProt Q92731). The experiment in a line: qHTS assay to identify small molecule agonists of the estrogen receptor beta (ER-beta) signaling pathway (AID 1259377; active = well fitted activation curve with a large enough effect in the signal ratio in the repeat runs, not every such curve was filed as active; the % refers to the signal ratio). The procedure, abridged:
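ER-beta-UAS-bla HEK293T cells in medium with 2% charcoal-stripped FBS were exposed to compounds for 16 h at 37C. Beta-lactamase reporter activity was read as fluorescence after 2 h with LiveBLAzer B/G FRET substrate at room temperature.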

Test [11] shares this target. The experiment in a line: qHTS assay to identify small molecule antagonists of the estrogen receptor beta (ER-beta) signaling pathway (AID 1259378; active = well fitted inhibition curve with a large enough effect in the signal ratio in the repeat runs, not every such curve was filed as active; the % refers to the signal ratio). The procedure, abridged: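 ER-beta-UAS-bla HEK293T (GripTite) cells in 2% charcoal-stripped FBS medium were preincubated 6 hr at 37C, dosed with compound, then stimulated with 1 nM E2 (final) for 16 hr; beta-lactamase reporter read by B/G FRET fluorescence after 2 hr substrate loading.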

Test [12] is described as follows: qHTS assay to identify small molecule agonists of the androgen receptor (AR) signaling pathway in the presence of an antagonist - cell viability counter screen (AID 1259379).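 Also: MDA-kb2 human breast cancer cells carrying an MMTV luciferase reporter; series mostly up to about 92 µM; nearly all actives have a fitted effect of over 25% in size.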 The procedure, abridged:
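MDA-kb2 viability measured by CellTiter-Fluor fluorescence in the same wells as the luciferase signal; nilutamide 3.0uM final; 15-point compound titration; 16 hr at 37C.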

Test [13] in a line: qHTS assay to identify small molecule agonists of the estrogen receptor beta (ER-beta) signaling pathway - cell viability counter screen (AID 1259380). Also: nearly all actives have a fitted effect of over 30% in size. Also: potency is read from the fitted curve at half-maximal effect. A digest of the protocol: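 Measured: luminescence from CellTiter-Glo after 30 min at room temperature, added to wells already read for the LiveBLAzer FRET reporter (2 hr substrate); ER-beta-UAS-bla HEK293T cells had 16 hr compound treatment at 37C, 5% CO2.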

The nature of test [14]: qHTS assay to identify small molecule antagonists of the estrogen receptor beta (ER-beta) signaling pathway - cell viability counter screen (AID 1259382). Also: nearly all actives have a fitted effect of over 55% in size. Also: potency is read from the fitted curve at half-maximal effect. The procedure, abridged:
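Readout: luminescence, CellTiter-Glo, same wells as bla assay. System: ER-beta-UAS-bla GripTite HEK293T, 2% charcoal-stripped FBS. Exposure: compounds plus 1nM 17-beta-estradiol, 16 hr, 37C.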

Test [15] has as its target Estrogen receptor (Homo sapiens) (UniProt P03372). Description: qHTS assay to identify small molecule agonists of the estrogen receptor alpha (ER-alpha) signaling pathway in the presence of an antagonist (AID 1259383; calls by dose curve; also: top concentration of the series differs between compounds; nearly all actives have a fitted effect of over 15% in size). The procedure, abridged:
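Quantitative HTS confirmation: compounds titrated at 15 concentrations onto estrogen-deprived VM7Luc4E2 cells carrying a four-ERE luciferase construct, with ICI-182,780 present at 10.0nM final. Signal is luminescence after 22hr exposure.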

The nature of test [16]: qHTS assay to identify small molecule agonists or antagonists of the thyroid stimulating hormone receptor (TSHR) signaling pathway - wild type cell line counter screen (AID 1259384; calls by dose curve). The procedure, abridged:
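Wild-type HEK293 cells were plated 18 h at 37 C/5% CO2, pin-dosed with compound plus Ro20-1724 medium, held 30 min at room temperature, then given cAMP-d2 and anti-cAMP-cryptate; fluorescence was read after 1 h. Fifteen concentrations, triplicate.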

Test [17] addresses Thyrotropin receptor (Homo sapiens) (UniProt P16473). Description: qHTS assay to identify small molecule antagonists of the thyroid stimulating hormone receptor (TSHR) signaling pathway (AID 1259385; calls by dose curve; also: nearly all actives have a fitted effect of over 20% in size). A digest of the protocol:
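TSHR-HEK293 cells were plated and held 18 h at 37C/5% CO2, then given compound plus Ro20-1724 and stimulated with TSH at 1.5 ng/mL final. After 30 min at room temperature, cAMP was detected with cAMP-d2/anti-cAMP-cryptate (1 h) by fluorescence.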

The target of test [18] is Androgen receptor (Homo sapiens) (UniProt P10275). The experiment in a line: qHTS assay to identify small molecule agonists of the androgen receptor (AR) signaling pathway in the presence of an antagonist (AID 1259381; calls by dose curve; also: nearly all actives have a fitted effect of over 15% in size). The procedure, abridged:
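Luminescent ONE-Glo read, 30min at room temperature, follows 16hr compound exposure (15 concentrations) of MDA-kb2 cells at 37C, 0% CO2, with nilutamide added at 3.0uM final.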

Test [19] is described as follows: qHTS assay to identify small molecule phospholipidosis (PLD) inducers (AID 1259344; active = well fitted curve in the direction sought with a large enough effect; an effect the other way counts as inactive or inconclusive). The procedure, abridged: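 After 4 h attachment on collagen I, HepG2 cells were dosed with compound alongside LipidTOX Red, kept 24 h at 37 C, fixed, and imaged for lamellar phospholipid pits.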
% is scaled to controls: 0 for no effect and ±100 for the full control effect.

Chain of Estrogen receptor beta (Homo sapiens) (Q92731 whole entry, looked up): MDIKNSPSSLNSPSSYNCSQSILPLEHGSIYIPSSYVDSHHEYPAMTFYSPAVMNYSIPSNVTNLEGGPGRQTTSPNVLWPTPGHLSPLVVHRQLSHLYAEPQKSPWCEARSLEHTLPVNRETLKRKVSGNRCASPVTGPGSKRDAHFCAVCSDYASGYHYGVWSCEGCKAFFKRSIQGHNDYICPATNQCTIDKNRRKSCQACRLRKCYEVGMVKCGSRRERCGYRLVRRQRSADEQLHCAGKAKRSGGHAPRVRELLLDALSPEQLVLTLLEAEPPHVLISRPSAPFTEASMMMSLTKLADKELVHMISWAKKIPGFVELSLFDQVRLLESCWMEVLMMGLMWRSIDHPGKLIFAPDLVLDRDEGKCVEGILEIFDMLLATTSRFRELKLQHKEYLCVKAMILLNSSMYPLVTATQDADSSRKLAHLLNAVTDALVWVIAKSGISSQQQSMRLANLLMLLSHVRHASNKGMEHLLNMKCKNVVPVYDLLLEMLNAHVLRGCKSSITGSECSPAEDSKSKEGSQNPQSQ
Chain of Thyrotropin receptor (Homo sapiens) (P16473 whole entry, looked up): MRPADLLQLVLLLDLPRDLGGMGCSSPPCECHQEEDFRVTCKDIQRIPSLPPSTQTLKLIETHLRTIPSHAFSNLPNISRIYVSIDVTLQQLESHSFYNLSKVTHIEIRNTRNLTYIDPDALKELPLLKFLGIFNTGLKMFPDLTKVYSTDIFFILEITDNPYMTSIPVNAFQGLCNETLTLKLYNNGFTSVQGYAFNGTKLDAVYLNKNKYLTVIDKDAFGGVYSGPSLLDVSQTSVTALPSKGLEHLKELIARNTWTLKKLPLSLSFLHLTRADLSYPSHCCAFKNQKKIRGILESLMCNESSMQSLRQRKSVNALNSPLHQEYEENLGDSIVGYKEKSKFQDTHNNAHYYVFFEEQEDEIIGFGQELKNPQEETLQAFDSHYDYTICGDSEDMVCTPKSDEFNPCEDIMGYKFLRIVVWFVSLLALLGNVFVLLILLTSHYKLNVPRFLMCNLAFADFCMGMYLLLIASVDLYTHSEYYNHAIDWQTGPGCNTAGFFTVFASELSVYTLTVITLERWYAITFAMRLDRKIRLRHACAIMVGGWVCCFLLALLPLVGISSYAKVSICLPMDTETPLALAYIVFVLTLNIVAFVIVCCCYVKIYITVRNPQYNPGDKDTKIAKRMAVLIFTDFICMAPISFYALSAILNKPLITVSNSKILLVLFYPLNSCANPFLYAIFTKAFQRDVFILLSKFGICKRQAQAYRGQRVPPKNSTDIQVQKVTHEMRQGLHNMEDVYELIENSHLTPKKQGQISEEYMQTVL
Chain of Androgen receptor (Homo sapiens) (P10275 whole entry, looked up): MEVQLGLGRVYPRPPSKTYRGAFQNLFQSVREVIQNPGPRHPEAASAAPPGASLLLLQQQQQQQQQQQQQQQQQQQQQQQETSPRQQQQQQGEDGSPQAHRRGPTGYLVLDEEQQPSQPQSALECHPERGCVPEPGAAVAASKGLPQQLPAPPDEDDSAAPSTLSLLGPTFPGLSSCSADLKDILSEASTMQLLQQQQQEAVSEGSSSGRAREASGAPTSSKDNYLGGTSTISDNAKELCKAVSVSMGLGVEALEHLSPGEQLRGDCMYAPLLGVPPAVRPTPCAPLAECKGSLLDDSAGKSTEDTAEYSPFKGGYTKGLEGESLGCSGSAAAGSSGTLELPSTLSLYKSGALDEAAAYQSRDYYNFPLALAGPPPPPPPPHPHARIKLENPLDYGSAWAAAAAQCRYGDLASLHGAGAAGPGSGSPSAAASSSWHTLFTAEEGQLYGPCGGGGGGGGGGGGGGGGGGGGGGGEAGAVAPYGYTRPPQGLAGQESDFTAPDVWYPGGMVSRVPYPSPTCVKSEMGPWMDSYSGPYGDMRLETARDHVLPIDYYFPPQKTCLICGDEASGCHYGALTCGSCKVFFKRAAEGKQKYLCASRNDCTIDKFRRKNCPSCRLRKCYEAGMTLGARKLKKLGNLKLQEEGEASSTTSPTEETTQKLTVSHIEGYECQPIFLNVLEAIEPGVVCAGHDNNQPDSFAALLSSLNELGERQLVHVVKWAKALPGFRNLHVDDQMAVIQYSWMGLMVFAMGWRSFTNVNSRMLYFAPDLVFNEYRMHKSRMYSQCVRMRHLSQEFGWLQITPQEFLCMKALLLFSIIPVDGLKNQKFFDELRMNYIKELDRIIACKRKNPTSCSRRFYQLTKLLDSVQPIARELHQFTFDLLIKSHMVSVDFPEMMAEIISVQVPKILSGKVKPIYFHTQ

In the case of `CC(C)(c1ccccc1)c1cc(-n2nc3ccccc3n2)c(O)c(C(C)(C)c2ccccc2)c1`, the Potency result in [1], in test [2], in test [3], in test [4], in test [5] and in test [6] was “inactive” each time. In addition, the Potency result in test [7], in [8], in [9], in test [10], in test [11] and in [12] was “inactive” throughout. In addition, the Potency result in [13], in test [14], in test [15] and in [17] was “inactive” each time. Besides, the call in test [16] was inactive.

For `CCC1CCC(=O)O1` (stereo unspecified), the Potency result in test [1], in test [2], in test [4], in test [5], in test [6] and in test [7] was “inactive” each time. For the same molecule, the Potency result in [8], in [9], in test [11], in [12], in [13] and in test [14] was “inactive” in each case. For the same molecule, the Potency result in test [17] was “inactive”. Further, the result in test [16] was inactive.

On to `CC(C)(C)c1ccc(CCOc2ncnc3ccccc23)cc1`, for which the Potency entry in test [1], in [2], in [4], in test [5], in test [6] and in [7] was “inactive” throughout. Besides, the Potency entry in test [8], in test [9], in [10], in test [11], in test [12] and in test [13] was “inactive” each time. Further, the Potency result in [14], in test [15] and in test [17] was “inactive” in each case. Also, the call in test [16] was inactive.

`COC(=O)C1(O)c2ccccc2-c2ccccc21`: the Potency entry in test [1], in [2], in test [4], in [5], in test [6] and in test [7] was “inactive” throughout. For the same molecule, the Potency result in [8], in [9], in test [10], in test [11], in test [13] and in test [18] was “inactive” in each case. The Potency entry in [14], in [15] and in test [17] was “inactive” each time. Moreover, the call in [16] was inactive.

Turning to `C[C@@H]1C[C@@H]([C@H](O)CC2CC(=O)NC(=O)C2)C(=O)[C@@H](C)C1`, the Potency entry in test [1], in [2], in test [4], in test [5], in test [8] and in [10] was “inactive” each time. The Potency entry in [12], in [14] and in test [17] was “inactive” in each case. Besides, the PLD induction in [19] is 2.68% [at 7.66 µM]. Besides, the Potency in test [6] was 2.16 µM (active); in test [9], 12.1 nM (active) and 48.6 nM (active) and 150 nM (active). The molecule was called inactive in [16].

For `CC1(C)CC(=O)CC(C)(C)N1[O]`, the Potency result in [1], in [2], in test [4], in test [5], in test [6] and in test [7] was “inactive” throughout. Besides, the Potency entry in [8], in [9], in [10], in [11], in [12] and in test [13] was “inactive” each time. Besides, in test [14], the Potency entry was “inactive”. In addition, the result in test [16] was inactive.

Consider `[Cl-].[Cl-].[Hg+2]`, for which the Potency in [1] is 27.2 µM (active) and 21.7 µM (active); in test [2], 6.86 µM (active); in [4], 54.2 µM (active) and 34.4 µM (active); in [5], 68.2 µM (active); in test [6], 682 nM (active) and 2.17 µM (active); in [7], 964 nM (active) and 1.93 µM (active). Further, the Potency in test [9] is 34.2 nM (active) and 243 nM (active); in test [13] it was 5.42 µM (active) and 3.86 µM (active); in [14], 4.31 µM (active) and 4.86 µM (active). The molecule was classed as inactive in test [19]. The Potency result in test [8] and in test [12] was “inactive” throughout.

For the molecule `C=CC(=O)NC(C)(C)CC(C)=O`, the Potency result in [1], in [2], in [4], in test [5], in [6] and in test [7] was “inactive” in each case. Also, the Potency result in test [8], in [9], in test [10], in test [11], in test [12] and in [13] was “inactive” throughout. For the same molecule, the Potency entry in test [14] and in test [15] was “inactive” each time.
